# Results taken from the supplement of paper PMC8728848.
# The sample as a whole holds a higher share of the strongest signals than the screen did.
# B1: AT1G15820(NC) (Arabidopsis thaliana) (protein)
# chain: MAMAVSGAVLSGLGSSFLTGGKRGATALASGVGDAIAPFSFGSLLGTQLLLMGWVESKRWVDFFNPDSQSVEWATPWSKTAENFANYTGDQGYPGGRFFDPLGLAGKNRDGVYEPDFEKLERLKLAEIKHSRLAMVAMLIFYFEAGQGKTPLGALGL
# What was measured:
# Experiment in all cases: glycan array binding signal (z-score within array); higher = stronger binding
# Settings in all cases: glycan notation: IUPAC condensed, linker removed
# Fuc(a1-2)Gal = molecular target: Fuc(a1-2)Gal
# How it was run: (§1)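 The binding signal is a Z-score computed within each array. Data were drawn from 3228 arrays in the Consortium for Functional Glycomics database, restricted to those with a known protein sequence. Scores were averaged over arrays of the same protein sequence at different concentrations or buffers, and over linkers, and negative values can be taken as non-binding.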
# [1] = molecular target: Fuc(a1-2)Gal(b1-3)GlcNAc(b1-2)Man(a1-3)[Fuc(a1-2)Gal(b1-3)GlcNAc(b1-2)Man(a1-6)]Man(b1-4)GlcNAc(b1-4)[Fuc(a1-6)]GlcNAc
# How it was run: as §1
# [2] = molecular target: Fuc(a1-2)Gal(b1-3)GlcNAc(b1-3)[Neu5Ac(a2-6)Gal(b1-4)GlcNAc(b1-6)]Gal(b1-4)Glc
# How it was run: as §1
# [3] = molecular target: Fuc(a1-2)Gal(b1-3)GlcNAc6S
# How it was run: as §1
# [4] = molecular target: Fuc(a1-2)Gal(b1-3)[Fuc(a1-4)]GlcNAc
# How it was run: as §1
# [5] = molecular target: Fuc(a1-2)Gal(b1-4)GlcNAc(b1-2)Man
# How it was run: as §1
# [6] = molecular target: Fuc(a1-2)Gal(b1-4)GlcNAc(b1-3)Gal(b1-4)GlcNAc(b1-3)Gal(b1-4)GlcNAc
# How it was run: as §1
# [7] = molecular target: Fuc(a1-2)Gal(b1-4)[Fuc(a1-3)]GlcNAc(b1-2)[Fuc(a1-2)Gal(b1-4)[Fuc(a1-3)]GlcNAc(b1-4)]Man(a1-3)[Fuc(a1-2)Gal(b1-4)[Fuc(a1-3)]GlcNAc(b1-2)Man(a1-6)]Man(b1-4)GlcNAc(b1-4)GlcNAc
# How it was run: as §1
# [8] = molecular target: Fuc(a1-2)[Gal(a1-3)]Gal(b1-3)GalNAc
# How it was run: as §1
# [9] = molecular target: Fuc(a1-2)[Gal(a1-3)]Gal(b1-3)GlcNAc
# How it was run: as §1
# [10] = molecular target: Fuc(a1-2)[Gal(a1-3)]Gal(b1-4)Glc
# How it was run: as §1
# [11] = molecular target: Fuc(a1-2)[GalNAc(a1-3)]Gal(b1-4)GlcNAc(b1-6)GalNAc
# How it was run: as §1
# [12] = molecular target: Fuc(a1-2)[GalNAc(a1-3)]Gal(b1-4)[Fuc(a1-3)]GlcNAc(b1-3)GalNAc
# How it was run: as §1
# [13] = molecular target: Fuc(a1-3)[Gal3S(b1-4)]Glc
# How it was run: as §1
# Gal(a1-3)Gal(b1-4)GlcNAc = molecular target: Gal(a1-3)Gal(b1-4)GlcNAc
# How it was run: as §1
# [14] = molecular target: Gal(a1-3)[Gal(a1-4)]Gal(b1-4)GlcNAc
# How it was run: as §1
# [15] = molecular target: Gal(b1-3)GalNAc(a1-3)[Fuc(a1-2)]Gal(b1-4)GlcNAc
# How it was run: as §1
# [16] = molecular target: Gal(b1-3)GlcNAc(a1-6)Gal(b1-4)GlcNAc
# How it was run: as §1
# [17] = molecular target: Gal(b1-3)GlcNAc(b1-3)Gal(b1-4)GlcNAc(b1-6)[Gal(b1-3)GlcNAc(b1-3)]Gal(b1-4)Glc
# How it was run: as §1
# [18] = molecular target: Gal(b1-3)GlcNAc(b1-3)GalNAc
# How it was run: as §1
# [19] = molecular target: Gal(b1-3)GlcNAc(b1-6)[Gal(b1-3)]GalNAc
# How it was run: as §1
# [20] = molecular target: Gal(b1-3)[Fuc(a1-4)]GlcNAc(b1-2)Man
# How it was run: as §1
# [21] = molecular target: Gal(b1-4)GlcNAc(b1-3)Gal(b1-4)Glc
# How it was run: as §1
# [22] = molecular target: Gal(b1-4)GlcNAc(b1-3)Gal(b1-4)GlcNAc(b1-3)Gal(b1-4)GlcNAc(b1-3)Gal(b1-4)GlcNAc(b1-2)Man(a1-3)[Gal(b1-4)GlcNAc(b1-3)Gal(b1-4)GlcNAc(b1-3)Gal(b1-4)GlcNAc(b1-3)Gal(b1-4)GlcNAc(b1-2)Man(a1-6)]Man(b1-4)GlcNAc(b1-4)GlcNAc
# How it was run: as §1
# [23] = molecular target: Gal(b1-4)GlcNAc(b1-3)Gal(b1-4)GlcNAc(b1-3)Gal(b1-4)GlcNAc(b1-3)Gal(b1-4)GlcNAc(b1-3)Gal(b1-4)GlcNAc(b1-2)Man(a1-3)[Gal(b1-4)GlcNAc(b1-3)Gal(b1-4)GlcNAc(b1-3)Gal(b1-4)GlcNAc(b1-3)Gal(b1-4)GlcNAc(b1-3)Gal(b1-4)GlcNAc(b1-2)Man(a1-6)]Man(b1-4)GlcNAc(b1-4)GlcNAc
# How it was run: as §1
# [24] = molecular target: Gal(b1-4)GlcNAc(b1-3)Gal(b1-4)GlcNAc(b1-3)[Gal(b1-4)GlcNAc(b1-3)Gal(b1-4)GlcNAc(b1-6)]GalNAc
# How it was run: as §1
# GalNAc(b1-3)GlcNAc = molecular target: GalNAc(b1-3)GlcNAc
# How it was run: as §1
# GalNAc(b1-4)GlcNAc = molecular target: GalNAc(b1-4)GlcNAc
# How it was run: as §1
# [25] = molecular target: GalNAc(b1-4)GlcNAc(b1-2)Man
# How it was run: as §1
# [26] = molecular target: GlcNAc(a1-4)Gal(b1-4)GlcNAc(b1-3)Gal(b1-4)GlcNAc(b1-3)Gal(b1-4)GlcNAc
# How it was run: as §1
# [27] = molecular target: GlcNAc(a1-6)Gal(b1-4)GlcNAc
# How it was run: as §1
# [28] = molecular target: GlcNAc(b1-3)Gal(b1-4)GlcNAc(b1-2)[GlcNAc(b1-3)Gal(b1-4)GlcNAc(b1-6)]Man(a1-6)[GlcNAc(b1-3)Gal(b1-4)GlcNAc(b1-2)Man(a1-3)]Man(b1-4)GlcNAc(b1-4)GlcNAc
# How it was run: as §1
# [29] = molecular target: GlcNAc(b1-3)Gal(b1-4)GlcNAc(b1-3)Gal(b1-4)GlcNAc(b1-2)Man(a1-3)[GlcNAc(b1-3)Gal(b1-4)GlcNAc(b1-3)Gal(b1-4)GlcNAc(b1-2)Man(a1-6)]Man(b1-4)GlcNAc(b1-4)[Fuc(a1-6)]GlcNAc
# How it was run: as §1
# [30] = molecular target: GlcNAc(b1-4)Gal(b1-4)GlcNAc
# How it was run: as §1
# GlcNAc(b1-4)GlcNAc = molecular target: GlcNAc(b1-4)GlcNAc
# How it was run: as §1
# [31] = molecular target: GlcNAc(b1-4)GlcNAc(b1-4)GlcNAc(b1-4)GlcNAc(b1-4)GlcNAc
# How it was run: as §1
# [32] = molecular target: Neu5Ac(a2-3)Gal(b1-3)GalNAc(b1-4)[Neu5Ac(a2-3)]Gal(b1-4)Glc
# How it was run: as §1
# [33] = molecular target: Neu5Ac(a2-3)Gal(b1-3)[Fuc(a1-4)]GlcNAc(b1-3)Gal(b1-3)[Fuc(a1-4)]GlcNAc
# How it was run: as §1
# [34] = molecular target: Neu5Ac(a2-3)Gal(b1-4)GlcNAc(b1-2)Man(a1-3)[Neu5Ac(a2-3)Gal(b1-4)GlcNAc(b1-2)Man(a1-6)]Man(b1-4)GlcNAc(b1-4)[Fuc(a1-6)]GlcNAc
# How it was run: as §1
# [35] = molecular target: Neu5Ac(a2-3)Gal(b1-4)GlcNAc6S
# How it was run: as §1
# [36] = molecular target: Neu5Ac(a2-3)[GalNAc(b1-4)]Gal(b1-4)GlcNAc
# How it was run: as §1
# Neu5Ac(a2-6)Gal(b1-4)Glc = molecular target: Neu5Ac(a2-6)Gal(b1-4)Glc
# How it was run: as §1
# [37] = molecular target: Neu5Ac(a2-6)Gal(b1-4)GlcNAc
# How it was run: as §1
# [38] = molecular target: Neu5Ac(a2-6)Gal(b1-4)GlcNAc(b1-2)Man(a1-3)[GlcNAc(b1-2)Man(a1-6)]Man(b1-4)GlcNAc(b1-4)GlcNAc
# How it was run: as §1
# [39] = molecular target: Neu5Ac(a2-6)Gal(b1-4)GlcNAc(b1-2)Man(a1-3)[Neu5Ac(a2-6)Gal(b1-4)GlcNAc(b1-2)Man(a1-6)]Man(b1-4)GlcNAc(b1-4)[Fuc(a1-6)]GlcNAc
# How it was run: as §1
# [40] = molecular target: Neu5Ac(a2-6)Gal(b1-4)GlcNAc(b1-2)[Neu5Ac(a2-6)Gal(b1-4)GlcNAc(b1-4)]Man(a1-3)[GlcNAc(b1-4)][Neu5Ac(a2-6)Gal(b1-4)GlcNAc(b1-2)[Neu5Ac(a2-6)Gal(b1-4)GlcNAc(b1-6)]Man(a1-6)]Man(b1-4)GlcNAc(b1-4)GlcNAc
# How it was run: as §1
# [41] = molecular target: Neu5Ac(a2-6)Gal(b1-4)GlcNAc(b1-3)[Neu5Ac(a2-6)Gal(b1-4)GlcNAc(b1-6)]GalNAc
# How it was run: as §1
# [42] = molecular target: Neu5Ac(a2-6)Gal(b1-4)GlcNAc6S
# How it was run: as §1
# [43] = molecular target: Neu5Ac(a2-6)GlcNAc(b1-4)GlcNAc(b1-4)GlcNAc
# How it was run: as §1
# [44] = molecular target: Neu5Ac(a2-8)Neu5Ac(a2-3)Gal(b1-3)GalNAc(b1-4)[Neu5Ac(a2-8)Neu5Ac(a2-3)]Gal(b1-4)Glc
# How it was run: as §1
# Neu5Gc(a2-6)GalNAc = molecular target: Neu5Gc(a2-6)GalNAc
# How it was run: as §1
binder,measurement,setting,value
B1,glycan array binding signal (z-score),Fuc(a1-2)Gal,4.29
same,glycan array binding signal (z-score),[1],3.01
same,glycan array binding signal (z-score),[2],-0.346
same,glycan array binding signal (z-score),[3],-0.5
same,glycan array binding signal (z-score),[4],-0.307
same,glycan array binding signal (z-score),[5],0.457
same,glycan array binding signal (z-score),[6],-0.439
same,glycan array binding signal (z-score),[7],-0.506
same,glycan array binding signal (z-score),[8],0.211
same,glycan array binding signal (z-score),[9],-0.395
same,glycan array binding signal (z-score),[10],-0.243
same,glycan array binding signal (z-score),[11],-0.49
same,glycan array binding signal (z-score),[12],4.75
same,glycan array binding signal (z-score),[13],-0.315
same,glycan array binding signal (z-score),Gal(a1-3)Gal(b1-4)GlcNAc,-0.211
same,glycan array binding signal (z-score),[14],4.55
same,glycan array binding signal (z-score),[15],-0.432
same,glycan array binding signal (z-score),[16],-0.36
same,glycan array binding signal (z-score),[17],5.77
same,glycan array binding signal (z-score),[18],-0.541
same,glycan array binding signal (z-score),[19],-0.208
same,glycan array binding signal (z-score),[20],-0.282
same,glycan array binding signal (z-score),[21],3.65
same,glycan array binding signal (z-score),[22],0.202
same,glycan array binding signal (z-score),[23],0.01
same,glycan array binding signal (z-score),[24],4.39
same,glycan array binding signal (z-score),GalNAc(b1-3)GlcNAc,-0.221
same,glycan array binding signal (z-score),GalNAc(b1-4)GlcNAc,7.2
same,glycan array binding signal (z-score),[25],-0.306
same,glycan array binding signal (z-score),[26],-0.156
same,glycan array binding signal (z-score),[27],-0.626
same,glycan array binding signal (z-score),[28],0.582
same,glycan array binding signal (z-score),[29],2.99
same,glycan array binding signal (z-score),[30],0.405
same,glycan array binding signal (z-score),GlcNAc(b1-4)GlcNAc,-0.216
same,glycan array binding signal (z-score),[31],4.7
same,glycan array binding signal (z-score),[32],-0.581
same,glycan array binding signal (z-score),[33],-0.555
same,glycan array binding signal (z-score),[34],-0.329
same,glycan array binding signal (z-score),[35],-0.18
same,glycan array binding signal (z-score),[36],-0.475
same,glycan array binding signal (z-score),Neu5Ac(a2-6)Gal(b1-4)Glc,-0.637
same,glycan array binding signal (z-score),[37],-0.363
same,glycan array binding signal (z-score),[38],-0.052
same,glycan array binding signal (z-score),[39],0.316
same,glycan array binding signal (z-score),[40],-0.4
same,glycan array binding signal (z-score),[41],-0.424
same,glycan array binding signal (z-score),[42],-0.322
same,glycan array binding signal (z-score),[43],-0.481
same,glycan array binding signal (z-score),[44],5.08
same,glycan array binding signal (z-score),Neu5Gc(a2-6)GalNAc,-0.493
